# Screening data: PubChem, National Center for Advancing Translational Sciences (NCATS)
# AMA1-RON2 inh: qHTS for Inhibitors of AMA1-RON; Towards Development of Antimalarial Drug Lead: Primary Screen; actives 0.2% (n = 360,000); AlphaScreen AMA1-biotinylated RON2 peptide binding; Plasmodium falciparum AMA1 (3D7) - RON2 peptide interaction; Potency, µM (highest dose often 58.2 µM), most hits filed as inhibitors; AID 720542, 2013; further: nearly all actives have a fitted effect of over 45% in size
#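 AMA1 (3D7) with his tag at 25 nM final met compounds first, then biotinylated RON2 peptide at 25 nM; detection used donor plus acceptor beads, 10 µg/mL apiece, read by AlphaScreen after 30 min at room temperature.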
# SARS PLpro yeast: qHTS of Yeast-based Assay for SARS-CoV PLP; S. cerevisiae expressing SARS-CoV PLpro, growth rescue; Potency, µM (doses to about 32.9 µM), actives largely listed as activators; actives 0.19% (n = 330,000); AID 485353, 2010; calls by dose curve; further: nearly all actives have a fitted effect of over 55% in size
# AmpC inh detg: qHTS Inhibitors of AmpC Beta-Lactamase (assay with detergent); actives 0.041% (n = 370,000); AID 485294, 2010; AmpC hydrolysis of nitrocefin, absorbance 480 nm, 0.01% Triton; Potency, µM (series often up to 114 µM), most hits filed as inhibitors; further: nearly all actives have a fitted effect of over 25% in size
# Target sequence (P00811 whole entry, looked up): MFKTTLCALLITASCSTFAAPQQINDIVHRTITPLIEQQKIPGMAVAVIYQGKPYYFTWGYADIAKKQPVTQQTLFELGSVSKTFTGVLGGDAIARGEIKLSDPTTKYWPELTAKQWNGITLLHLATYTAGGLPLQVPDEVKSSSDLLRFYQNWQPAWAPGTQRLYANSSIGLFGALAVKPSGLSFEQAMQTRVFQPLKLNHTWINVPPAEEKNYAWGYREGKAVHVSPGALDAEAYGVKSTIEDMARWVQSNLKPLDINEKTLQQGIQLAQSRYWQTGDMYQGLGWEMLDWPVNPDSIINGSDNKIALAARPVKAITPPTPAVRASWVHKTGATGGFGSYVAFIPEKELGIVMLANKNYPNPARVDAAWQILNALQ
#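 AmpC (5.3 nM in the dispensed reagent) in 20 mM phosphate pH 7.0 with 0.01% (detergent screen) or 0.0001% Triton X-100 was preincubated with compounds for 15 min at room temperature. Nitrocefin was then added from an 800 uM solution, and hydrolysis was followed at 480 nm.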
# Shiga toxin inh: A qHTS for Small Molecule Inhibitors of Shiga Toxin | AID 2315, 2010 | Vero cells, Shiga toxin protein synthesis inhibition reporter | inhibition, % at 38.7 µM | actives 9.2% (n = 290,000); in the data active means inhibition mostly above about 28%, no sharp cut-off; inactive means mostly below about 43%
# Cycloheximide cs: Cycloheximide Counterscreen for Small Molecule Inhibitors of Shiga Toxin | cell reporter, cycloheximide protein synthesis inhibition counterscreen | max response, % | actives 12% (n = 300,000); in the data active means max response mostly above about 13%, no sharp cut-off; inactive means mostly below about 14%; further: read at 38.3 µM for the half of the compounds with a filed dose
# AmpC inh no detg: qHTS Inhibitors of AmpC Beta-Lactamase (assay without detergent); P00811; AmpC nitrocefin hydrolysis, absorbance 480 nm, 0.0001% Triton; Potency, µM (highest dose often 57.1 µM), most hits filed as inhibitors; actives 0.52% (n = 330,000); further: nearly all actives have a fitted effect of over 20% in size
#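 AmpC (5.3 nM in the dispensed reagent) in 20 mM phosphate pH 7.0 with 0.01% (detergent screen) or 0.0001% Triton X-100 was preincubated with compounds for 15 min at room temperature. Nitrocefin was then added from an 800 uM solution, and hydrolysis was followed at 480 nm.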
# Numbers stand for hits; . = inactive; ? = inconclusive; / = no result shown; + = active, no number; [ ] = remark or other dose. The sample as a whole holds a higher share of hits than the screen did. Unless noted, the call rests on the fitted dose curve; in most records, active means well fitted curve in the direction sought with a large enough effect; inconclusive means small, poorly fitted or top-dose-only effect, or another doubt; inactive means no such curve, though single readings can be large; an effect the other way counts as inactive or inconclusive.
SMILES,AMA1-RON2 inh,SARS PLpro yeast,AmpC inh detg,Shiga toxin inh,Cycloheximide cs,AmpC inh no detg
O=C(/C=C/c1ccccc1Cl)Nc1cccc(O)c1,.,.,.,78.4,26.0,.
O=C(/C(=C/O)N=Nc1ccccc1)c1cccs1,?,.,.,.,39,.
N/C(=N\NC(=O)c1cccs1)c1cc2cc(Cl)ccc2oc1=O,.,.,.,48.8,36.0,.
CCN(CC(=O)Nc1cc(Cl)ccc1C)C(=O)COc1cccc2c1OC(C)(C)C2,.,.,.,.,.,.
CC(C)C(=O)NCCc1c[nH]c2ccccc12,.,.,.,.,.,.
O=C(Nc1ccc(F)cc1)C1CCCCC1,.,.,.,.,.,.
Fc1ccc(NC(=S)Nc2nccs2)cc1,.,.,.,75,50,.
CCOc1ccc(S(=O)(=O)Nc2ccc3oc(C)c(C(=O)OCCOC)c3c2)cc1,/,/,.,/,/,/
CC(C)(O)[C@H]1Cc2cc3ccc(=O)oc3cc2O1,.,.,.,82,39,.
COc1cc(OC)c2c(-c3ccccc3)cc(=O)oc2c1C(CCN1CCN(c2ccccc2)CC1)c1ccc(N(C)C)cc1 (stereo not given),7.9µM,.,.,.,.,.
CCOC(=O)C1=NOC(CNC(=O)c2c(-c3ccccc3Cl)noc2C)C1 (stereo not given),.,.,.,.,.,?
CC(=O)NCC1CCCN(C(=O)c2oc3c(F)cccc3c2C)C1 (stereo not given),.,.,.,.,.,.
CCOC(=O)c1c(S(=O)(=O)N2CCCC(C(=O)NCc3cccc(OC)c3)C2)c(C)n(C)c1C (stereo not given),/,/,.,/,/,/
O=C(CSC1=N/C(=C/c2ccc(Cl)c(Cl)c2)C(=O)N1c1ccccc1F)NC1CC1,.,.,.,.,.,.
Cc1cccc(N=Nc2ccc(O)c3ncccc23)c1,?,/,.,+,45.6,.
COc1ccc(-c2coc3cc(O[C@@H]4O[C@H](CO)[C@@H](O)[C@H](O)[C@H]4O)c(OC)cc3c2=O)cc1,.,.,/,/,/,.
CCN(CC)c1ccc2c(C)c(Cl)c(=O)oc2c1,.,.,.,.,.,.
COc1ccc(NC(=O)N(Cc2cc3cc(OC)c(OC)cc3[nH]c2=O)CC2CCCO2)cc1 (stereo not given),.,.,.,.,11.7,.
Cc1cc(NCCCN)nc(-c2ccccc2O)n1,.,.,.,.,25.4,.
COC(c1ccccc1)c1nnc(CCC(=O)NCCC(C)C)o1 (stereo not given),.,.,.,.,.,.
O=C(OCC(=O)c1ccc[nH]1)c1ccc(Cl)c(Cl)c1,.,.,/,/,/,.
COc1ccccc1CNC(=O)CN(Cc1ccc(Cl)cc1)S(C)(=O)=O,.,.,.,.,.,.
O=c1[nH]ncc(NCCc2ccccc2)c1Cl,.,.,.,.,.,.
O=C(Nc1ccc(NC(=O)c2cc3ccccc3o2)cc1)c1ccco1,.,.,.,.,.,.
COc1ccc(C2/C(=C(/O)c3ccc4c(c3)CC(C)O4)C(=O)C(=O)N2CCN2CCOCC2)cc1 (stereo not given),.,.,.,.,.,.
SMILES,AMA1-RON2 inh,SARS PLpro yeast,AmpC inh detg,Shiga toxin inh,Cycloheximide cs,AmpC inh no detg
COc1ccc(NS(=O)(=O)c2cccc(C(=O)N/N=C/c3ccc4c(c3)OCCO4)c2)cc1,.,.,?,.,.,.
COc1cccc(C(=O)Nc2ccc(NC(=O)C3CC=CCC3C(=O)O)cc2)c1 (stereo not given),.,.,.,77,24,.
CCOC(=O)N1CCC(NC(=O)CN2C(=O)CSc3ncccc32)CC1,.,.,.,.,.,28µM
CC1CCCCC12NC(=O)N(Cc1cc(=O)n3ccsc3n1)C2=O (stereo not given),.,.,.,.,30,.
O=C(O)Cn1c(C(F)(F)F)nc2ccccc21,.,/,.,.,.,/
COCCn1c(C)cc(C(=O)COC(=O)c2ccccc2Br)c1C,.,.,.,.,.,.
O=C(COc1cccc(Br)c1)N/N=C/C(=O)c1ccccc1,.,.,.,.,.,.
Cc1ccc(C(=O)n2c(-c3ccccc3)cnc2SCC(=O)Nc2ccccc2)cc1,.,.,.,.,15.1,.
COc1ccc(OC)c(NCc2cccn2-c2nnc(N3CCC(C)CC3)s2)c1,/,/,.,69,31,/
O=C1C(=O)N(CCN2CCOCC2)C(c2ccccc2)/C1=C(\O)c1ccc2c(c1)OCCO2 (stereo not given),.,.,.,23.1,36.4,.
Cc1ccccc1C1C(=O)c2ccccc2C1=O,.,.,.,.,.,.
COc1ccc(OCCSc2nnc(-c3ccccc3)n2N)cc1,.,.,.,.,.,.
CCn1nc(C(=O)OCC(=O)c2ccc(F)cc2)c2ccccc2c1=O,.,.,.,.,.,.
O=C(COC(=O)Cc1cccs1)Nc1cc(S(=O)(=O)N2CCOCC2)ccc1Cl,.,.,/,/,/,.
CCOC(=O)N1CCC(NC(=O)Cn2ncc3c4ccccc4n(C)c3c2=O)CC1,.,.,.,34,22,.
CC(=O)Nc1ccc2nc(-c3ccccn3)[nH]c2c1,.,.,.,74,46,.
CCCCC[C@@H](O)c1cc2ccccc2c(=O)o1,.,.,/,/,/,.
CC(C)N1CCc2c(sc(NC(=O)c3ccc([N+](=O)[O-])o3)c2C(N)=O)C1,/,.,.,.,28,.
COc1cccc(/C=N\NC(=O)c2ccc(C)nc2)c1,.,.,.,45.8,29.1,.
O=C(c1ccc([N+](=O)[O-])cc1)N(C1=NCCCCS1)c1ccccc1,.,.,.,.,.,.
COc1ccc(/C=C/C(=O)c2cc(F)ccc2OC(=O)c2ccccc2OC)cc1OC,.,.,?,.,.,.
N#Cc1c(C(F)(F)F)cc(-c2cccs2)nc1SCc1cccnc1,.,.,.,.,.,.
CCCCc1ccc(NS(=O)(=O)c2c(C)n(C)c(=O)n(C)c2=O)cc1,.,.,.,.,.,.
Cc1cccc(-n2ncc3c(N4CCC5(CC4)OCCO5)ncnc32)c1,.,.,.,.,13,.
Cc1cnc(CN(C)C(=O)c2cc(COc3c(F)cccc3F)on2)[nH]1,.,.,.,.,.,.
O=C(NC(=S)Nc1nc(-c2cccc3ccccc23)cs1)c1cc2ccccc2o1,.,.,.,.,.,.
Cc1ccc2c(c1)COc1c3ccc(C(=O)O)cc3nn1-2,.,.,?,.,.,.
c1ccc(COc2ccc(OCCn3cncn3)cc2)cc1,.,.,.,54,25,.
CC(=O)Nc1ccc(CNc2ncnc3ccc(-c4c(C)noc4C)cc23)cc1,/,.,.,.,.,.
Cc1ccc(NC(=O)CSc2nc3ccc(Nc4nc(N5CCOCC5)nc(N5CCOCC5)n4)cc3s2)cc1,.,.,.,.,.,.
